In PubChem BioAssay (EPA / NIEHS):
Active and inactive are the calls of the source. Rule for the calls: active = hit-call score of the fitted dose curve at least 0.9, where 1 is the maximum; inactive = score below 0.9.

molecular target: Transcription factor Sp1 (Homo sapiens) (UniProt P08047); test: ATG_Sp1_CIS: Attagene CIS-FACTORIAL HepG2 Assay for human Specificity Protein 1 (Sp1) (AID 2282961); conditions: HepG2 Sp1 cis-reporter transcription, actives raise or lower the signal
Procedure, shortened: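 Measures mRNA induction of an Sp1-linked reporter in HepG2 cells 24 h post-dosing. Multiplexed reporters read by RT-PCR and capillary electrophoresis; DMSO serves as negative control and baseline.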

Sequence of Transcription factor Sp1 (Homo sapiens) (P08047 whole entry, looked up): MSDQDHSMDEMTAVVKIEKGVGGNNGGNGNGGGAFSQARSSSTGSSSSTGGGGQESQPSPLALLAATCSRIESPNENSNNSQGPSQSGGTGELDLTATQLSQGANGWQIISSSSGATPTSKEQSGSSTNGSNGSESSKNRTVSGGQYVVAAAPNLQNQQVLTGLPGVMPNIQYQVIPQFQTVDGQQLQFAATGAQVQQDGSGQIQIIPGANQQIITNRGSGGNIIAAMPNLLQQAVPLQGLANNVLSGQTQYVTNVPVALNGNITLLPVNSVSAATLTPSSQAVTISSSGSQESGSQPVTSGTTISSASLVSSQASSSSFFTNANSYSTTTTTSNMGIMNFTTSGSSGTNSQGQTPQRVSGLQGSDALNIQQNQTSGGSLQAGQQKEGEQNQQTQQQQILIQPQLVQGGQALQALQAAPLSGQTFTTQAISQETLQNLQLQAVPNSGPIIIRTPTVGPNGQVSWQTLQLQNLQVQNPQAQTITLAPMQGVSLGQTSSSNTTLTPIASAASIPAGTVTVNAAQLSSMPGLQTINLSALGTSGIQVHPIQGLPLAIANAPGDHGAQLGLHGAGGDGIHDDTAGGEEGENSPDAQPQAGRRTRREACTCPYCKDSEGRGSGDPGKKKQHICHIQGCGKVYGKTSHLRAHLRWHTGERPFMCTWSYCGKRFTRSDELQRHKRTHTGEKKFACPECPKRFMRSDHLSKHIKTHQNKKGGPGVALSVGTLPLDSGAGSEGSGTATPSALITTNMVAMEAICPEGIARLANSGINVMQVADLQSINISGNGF

Structure (SMILES)	outcome
CC[C@H](C)[C@H]1O[C@]2(C=C[C@@H]1C)C[C@@H]1C[C@@H](C/C=C(\C)[C@@H](O[C@H]3C[C@H](OC)[C@@H](O[C@H]4C[C@H](OC)[C@@H](NC)[C@H](C)O4)[C@H](C)O3)[C@@H](C)/C=C/C=C3\CO[C@@H]4[C@H](O)C(C)=C[C@@H](C(=O)O1)[C@]34O)O2	inactive
CN(C)[C@@H]1C(=O)C(C(N)=O)=C(O)[C@@]2(O)C(=O)C3=C(O)c4c(O)cccc4[C@@](C)(O)[C@H]3[C@H](O)[C@@H]12	inactive
CCNc1nc(Cl)nc(NC(C)(C)C#N)n1	inactive
CC(C)[C@H](C(=O)O[C@H](C#N)c1cccc(Oc2ccccc2)c1)c1ccc(Cl)cc1	inactive
CCOP(=S)(OCC)Oc1ccc2c(C)c(Cl)c(=O)oc2c1	inactive
CSc1nc(NC(C)C)nc(NC(C)C)n1	inactive
COP(=O)(OC)SCn1c(=O)oc2cc(Cl)cnc21	inactive
CN(C)NC(=O)CCC(=O)O	inactive
Cc1nn(-c2cc(NS(C)(=O)=O)c(Cl)cc2Cl)c(=O)n1C(F)F	inactive
CCCCN(CC)c1c([N+](=O)[O-])cc(C(F)(F)F)cc1[N+](=O)[O-]	inactive
CCC(=NOC/C=C/Cl)C1=C(O)CC(C2CCOCC2)CC1=O (configuration not stated)	inactive
C[N+]1(C)CCCCC1	inactive
CNC(=O)ON=C(SC)C(=O)N(C)C	inactive
COP(=O)(NC(C)=O)SC (configuration not stated)	inactive

tested on: not listed separately; test: ATG_SREBP_CIS: Attagene CIS-FACTORIAL HepG2 Assay for human Sterol Regulatory Element Binding (SREBP) (AID 2282962); conditions: HepG2 Attagene cis-factorial SREBP reporter, mRNA; actives raise or lower the signal
Procedure, shortened: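 Twenty-four hours after chemical dosing of transfected HepG2 cultures, reporter RNA was converted to cDNA, amplified, end-labelled with 6-FAM and resolved by capillary electrophoresis. Responses were fitted relative to DMSO.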

Structure (SMILES)	outcome	AC50
CCOP(=O)(SC(C)CC)N1CCSC1=O (configuration not stated)	inactive	–
CCCCOC(=O)[C@@H](C)Oc1ccc(Oc2ccc(C#N)cc2F)cc1	inactive	–
CC(=NC#N)N(C)Cc1ccc(Cl)nc1	inactive	–
CCc1cccc(C)c1N(C(=O)CCl)C(C)COC (configuration not stated)	inactive	–
COc1cc(OC)nc(Sc2cccc(Cl)c2C(=O)O)n1	inactive	–
CON=C(C(=O)OC)c1ccccc1CON=C(C)c1cccc(C(F)(F)F)c1	inactive	–
CC1=NNC(=O)N(/N=C/c2cccnc2)C1	inactive	–
S=C1NCCN1	inactive	–
CC(C)=CC1C(C(=O)OCN2C(=O)C3=C(CCCC3)C2=O)C1(C)C (configuration not stated)	–	65.2 µM (active)
CC(C1CC1)C(O)(Cn1cncn1)c1ccc(Cl)cc1 (configuration not stated)	inactive	–
C#CC(C)(C)NC(=O)c1cc(Cl)cc(Cl)c1	–	50 µM (active)
CCC(=O)Nc1ccc(Cl)c(Cl)c1	–	50 µM (active)
O=C(O)c1cc(Oc2ccc(C(F)(F)F)cc2Cl)ccc1[N+](=O)[O-]	inactive	–
CCOP(=S)(OCC)SCCSCC	–	29.5 µM (active)
CCc1cnc(C2=NC(C)(C(C)C)C(=O)N2)c(C(=O)O)c1 (configuration not stated)	inactive	–
CCOP(=S)(Oc1cnc(C(C)(C)C)nc1)OC(C)C (configuration not stated)	–	23.2 µM (active)
CCOP(=S)(OCC)OC(Cl)C(Cl)(Cl)Cl (configuration not stated)	–	38.5 µM (active)

Structure (SMILES)	outcome	AC50
CN(C)C(=O)Nc1cccc(C(F)(F)F)c1	inactive	–
CNC(=O)ON=C(C)SC	inactive	–
CCCOc1nn(C(=O)NS(=O)(=O)c2ccccc2C(=O)OC)c(=O)n1C	inactive	–
CCOC(=O)COc1cc(-c2nn(C)c(OC(F)F)c2Cl)c(F)cc1Cl	inactive	–
CCOP(=S)(OCC)Oc1ccc([N+](=O)[O-])cc1	–	89.1 µM (active)
CC[C@H](C)[C@H]1O[C@]2(C=C[C@@H]1C)C[C@@H]1C[C@@H](C/C=C(\C)[C@@H](O[C@H]3C[C@H](OC)[C@@H](O[C@H]4C[C@H](OC)[C@@H](NC)[C@H](C)O4)[C@H](C)O3)[C@@H](C)/C=C/C=C3\CO[C@@H]4[C@H](O)C(C)=C[C@@H](C(=O)O1)[C@]34O)O2	inactive	–
CN(C)[C@@H]1C(=O)C(C(N)=O)=C(O)[C@@]2(O)C(=O)C3=C(O)c4c(O)cccc4[C@@](C)(O)[C@H]3[C@H](O)[C@@H]12	inactive	–
CCNc1nc(Cl)nc(NC(C)(C)C#N)n1	inactive	–
CC(C)[C@H](C(=O)O[C@H](C#N)c1cccc(Oc2ccccc2)c1)c1ccc(Cl)cc1	inactive	–
CCOP(=S)(OCC)Oc1ccc2c(C)c(Cl)c(=O)oc2c1	inactive	–
CSc1nc(NC(C)C)nc(NC(C)C)n1	inactive	–
COP(=O)(OC)SCn1c(=O)oc2cc(Cl)cnc21	inactive	–
CN(C)NC(=O)CCC(=O)O	inactive	–
Cc1nn(-c2cc(NS(C)(=O)=O)c(Cl)cc2Cl)c(=O)n1C(F)F	inactive	–
CCCCN(CC)c1c([N+](=O)[O-])cc(C(F)(F)F)cc1[N+](=O)[O-]	inactive	–
CCC(=NOC/C=C/Cl)C1=C(O)CC(C2CCOCC2)CC1=O (configuration not stated)	inactive	–
